# Compound activity from PubChem BioAssay.
# Most compounds without a hit are left out; they make up all but 6.2% or so of the library.
# HT1080 IDH1KD tx: kills HT-1080 cells with IDH1 knockdown. HT-1080 IDH1 knockdown viability, ATP luminescence, 48 h. hit rate 2% among 360,000. Potency, µM (titrated, usually from 46.1 µM), inactives show top-dose activity, negative = toxicity, usual class: cytotoxic;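 note: 0% = DMSO wells and -100% = cell-free medium wells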
#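 Knockdown cells (IDH1KD HT-1080) received compounds 2 h after plating at 750 cells/well and were kept 48 h at 37 °C in 5% FBS RPMI. A CellTiter-Glo luminescence read gave % activity for curve fitting.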
# HT1080-NT tox: kills 2HG-producing HT-1080-NT fibrosarcoma cells | HT-1080-NT fibrosarcoma viability, CellTiter-Glo ATP luminescence, 48 h | Potency, µM (highest dose often 46.1 µM), for inactives: at the top dose activity, negative = less viability, actives largely listed as cytotoxic | hit rate 1.6% among 360,000 | AID 686970;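 note: NT is the 2HG producing partner of a matched IDH1 knockdown line; 0% = DMSO-treated cells and -100% = media-only wells without cells; nearly all actives have a fitted effect of over 55% in size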
#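 Toxicity toward the 2HG-producing NT line was scored as %Activity, normalised to DMSO and no-cell wells, from CellTiter-Glo luminescence after 48 hours' treatment.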
# ATXN2 expr inh: reduces ATXN2 reporter expression in HEK-293 cells; HEK-293 ATXN2-luciferase reporter, luminescence, 24 h; Potency, µM (highest dose often 57 µM), inactives show at the highest dose activity change, negative = inhibition, usual class: inhibitors; hit rate 0.72% among 360,000; note: % is set by controls: 0 for no effect and ±100 for the full control effect; nearly all actives have a fitted effect of over 55% in size
#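 ATXN2-luciferase reporter cells (luciferase flanked by upstream and downstream ATXN2 gene portions) were treated 24 h at 37 °C with compounds at up to 57 uM. SteadyGlo luminescence gave expression; GF-AFC fluorescence gave viability.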
# KB-V1 cytotox: kills drug-selected multidrug resistant KB-V1 cells; KB-V1 MDR cells viability, CellTiter-Glo, 72 h; Potency, µM (highest dose often 46.1 µM), actives largely listed as cytotoxic; hit rate 3.4% among 400,000; AID 1347076; note: % is set by controls: 0 for no effect and ±100 for the full control effect; nearly all actives have a fitted effect of over 60% in size
#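 Compound-treated KB-V1 multidrug-resistant cells, 72 h, 37 degrees C; viability by CellTiter-Glo. Fitted qHTS curves give the values.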
# KB-3-1 cytotox: KB-3-1 parental cell cytotoxicity; KB-3-1 viability, CellTiter-Glo ATP luminescence, 72 h; Potency, µM (highest dose often 46.1 µM), hits mostly cytotoxic; hit rate 1.4% among 400,000; note: % is set by controls: 0 for no effect and ±100 for the full control effect; nearly all actives have a fitted effect of over 60% in size
#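 Here the drug-naive KB-3-1 line serves as comparator for MDR sub-line selectivity; cells received compound titrations, 72 h at 37 °C, then CellTiter-Glo readout.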
# S2 tox: viability counter-screen for ATXN expression inhibitors. S2 cells (HEK-293 line with an ATXN2-luciferase reporter) viability, CellTiter-Fluor protease fluorescence, 24 h. Potency, µM (highest dose often 56.7 µM), hits mostly cytotoxic. hit rate 0.49% among 400,000; note: nearly all actives have a fitted effect of over 40% in size
# Numbers without * were called inactive; i = inactive; u = inconclusive; x = not tested or not shown; [ ] = remark or other dose. Calls come from the whole dose curve; as a rule, active = well fitted curve in the direction sought with a large enough effect; inconclusive = small, poorly fitted or top-dose-only effect, or another doubt; inactive = no such curve, though single readings can be large; an effect the other way counts as inactive or inconclusive. Potency is the fitted concentration of half-maximal effect.
SMILES,HT1080 IDH1KD tx,HT1080-NT tox,ATXN2 expr inh,KB-V1 cytotox,KB-3-1 cytotox,S2 tox
COc1ccc(CNc2nn3c(-c4cccc(C(=O)N(C)C)c4)cnc3s2)cc1,2%,13%,-14%,i,i,u
O=C(CN1CCN(S(=O)(=O)c2ccc(F)cc2)CC1)Nc1ccc(Cl)c(C(F)(F)F)c1,-13%[9.24 µM],u,-31%,16µM*,u,i
O=C(CNC(=O)C1CCCCC1)Nc1cc(Cl)ccc1Cl,0%,-10%,-2%,21µM*,i,i
COc1cccc(-c2cc(C(F)(F)F)nc(-n3cc(Cl)cn3)n2)c1,23%,22%,u,i,i,i
O=C1OC2(c3ccccc31)c1cc(I)c(O)c(I)c1Oc1c2cc(I)c(O)c1I,x,x,-7%,x,x,35µM*
O=C(NCc1ccc2c(c1)OCO2)c1ccc(CS(=O)(=O)c2cccc(C(F)(F)F)c2)o1,13%,3%,1%,18µM*,i,u
Cn1nc(C(C)(C)C)cc1C(=O)N1CCCCC1c1cc(C(=O)NCc2ccc(F)cc2)no1 (stereo not given),u,-24%,-22%,4.1µM*,u,i
COCCNC(=O)C1(C)Cc2c(-c3cccc(C(F)(F)F)c3)ccnc2O1 (stereo not given),21µM*,u,0%,i,u,i
NC(N)=N/N=C/c1cccc(Cl)c1Cl,21µM*,23µM*,-28%,u,u,i
COc1ccc2c(c1)C(C)=CC(C)(C)N2S(=O)(=O)c1ccc(C)cc1,0.92µM*,0.92µM*,u,2.6µM*,2.1µM*,u
COc1cc(C(C)C)c(Oc2cnc(NC(CO)CO)nc2N)cc1I,x,x,24µM*,x,x,x
Fc1cccc(Nc2c3c(nc4ccccc24)CCC3)c1,-9%,-6%,u,u,u,u
CCCN(C(=O)c1cc2c(=O)n(CC)c3ccccc3c2s1)c1ccccc1F,x,x,-8%,i,i,i
CC(C)c1ccc(/C=C2\C=Cc3ccccc32)cc1,x,x,x,i,i,x
COc1cc(/C=N/NC(=O)COc2c(C)cc([N+](=O)[O-])cc2C)ccc1OC(=O)c1ccccc1,18µM*,u,-7%,i,i,i
COC(=O)c1cccc(-c2cc(Cl)c3c(c2)CC(CNC(=O)c2cccnc2)O3)c1 (stereo not given),x,x,x,x,x,i
COc1ccc(OCCNc2cc(N3CCOCC3)ccc2[N+](=O)[O-])cc1,u,u,-15%,u,i,u
CCc1ccc(NS(=O)(=O)c2ccc3c(c2)oc(=O)n3C)cc1,-12%,-10%,-16%,i,i,i
COc1ccccc1C1CN(Cc2cccc3c2OCO3)Cc2ccccc2O1 (stereo not given),x,x,x,x,x,i
COc1ccc2c(c1)C(CC(=O)NN)CCC2 (stereo not given),1.6µM*,7.3µM*,0%,u,23µM*,u
CCn1c(=O)c(C(=O)Nc2nc3ccccc3[nH]2)c(O)c2ccccc21,10µM*,7.3µM*,-26%,1.2µM*,12µM*,i
CCOC(=O)c1ccc(NC(=O)c2c(NCc3cc(OC)c(OC)cc3OC)sc3c2CCCC3)cc1,x,x,-19%,i,i,32µM*
N/C(=N\OC(=O)c1ccccc1Cl)c1ccccn1,u,u,16µM*,i,u,i
COc1cc(-c2nn3c(-c4ccccc4)nnc3s2)cc(OC)c1OC,-27%,-14%,-17%,u,u,i
Cc1ccc2c(c1)nnn2C1CCN(S(=O)(=O)c2ccc(C(=O)NC3CCCC3)cc2)CC1,-7%,-4%,-16%,u,i,i
